Only a selection was taken, and hits are over-represented in it overall.
Shiga toxin inh = A qHTS for Small Molecule Inhibitors of Shiga Toxin; Vero cells, Shiga toxin protein synthesis inhibition reporter; inhibition, % at 38.7 µM; 290,000 tested, 9.2% active; in the data active = inhibition mostly above about 28%, no sharp cut-off; inactive = mostly below about 43%
CHX counter = Cycloheximide Counterscreen for Small Molecule Inhibitors of Shiga Toxin; 300,000 tested, 12% active; max response, %; cell reporter, cycloheximide protein synthesis inhibition counterscreen; in the data active = max response mostly above about 13%, no sharp cut-off; inactive = mostly below about 14%; also: read at 38.3 µM for the half of the compounds with a filed dose
LmPK inh = qHTS Assay for Inhibitors of Leishmania Mexicana Pyruvate Kinase (LmPK). purified LmPK, Kinase-Glo ATP luminescence, 1 h. 290,000 tested, 0.37% active. Potency, µM (highest dose often 57.5 µM), usual class: inhibitors. AID 1721, 2009
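Purified LmPK (0.1 nM) converted ADP (0.1 mM) to ATP with PEP (0.5 mM) in imidazole buffer pH 7.2 with KCl and MgCl2, 1 h at room temperature. ATP was read by Kinase-Glo luminescence; data normalized to uninhibited and no-enzyme controls.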
TbPYK inhibitor = qHTS of Trypanosoma Brucei Inhibitors. pyruvate kinase (Trypanosoma brucei), Q57TT1. TbPYK enzyme, Kinase-Glo Plus ATP luminescence, 45 min. Potency, µM (titrated, usually from 76.8 µM), hits mostly inhibitors. 410,000 tested, 0.12% active. AID 624173, 2012; also: nearly all actives have a fitted effect of over 50% in size
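TbPYK + substrate in 50 mM TEA pH 7.2, 100 mM KCl, 10 mM MgCl2, 0.05% BSA, 0.01% Tween-20; cpd pinned; ADP 130 uM final; 45 min RT; Kinase-Glo Plus 10 min; luminescence endpoint.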
RE007 growth inh = qHTS Assay for Inhibitors of the HIV-1 protein Vpr; Potency, µM (titrated, usually from 92.2 µM), usual class: inhibitors; 360,000 tested, 0.21% active; S. pombe RE007 Vpr strain, BacTiter-Glo ATP luminescence, 24 h; active = well fitted falling curve with a large enough effect; inconclusive = small, poorly fitted or top-dose-only effect; inactive = no such curve, though single readings can be large or run the other way; also: nearly all actives have a fitted effect of over 50% in size
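Fission yeast strain RE007, carrying one chromosomally integrated HIV-1 vpr copy, was seeded at OD 0.01 in PMG+AL medium with 23 nL pinned compound. After 24 h at 30 °C and 99% humidity, viability was read by BacTiter-Glo luminescence.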
FBPA Giardia inh = qHTS Assay for Inhibitors of Fructose-1,6-bisphosphate Aldolase from Giardia Lamblia | A8B2U2 | purified Giardia FBPA | Potency, µM (titrated, usually from 59.6 µM), actives largely listed as inhibitors | 290,000 tested, 0.71% active; also: nearly all actives have a fitted effect of over 55% in size
Target sequence (A8B2U2 whole entry, looked up): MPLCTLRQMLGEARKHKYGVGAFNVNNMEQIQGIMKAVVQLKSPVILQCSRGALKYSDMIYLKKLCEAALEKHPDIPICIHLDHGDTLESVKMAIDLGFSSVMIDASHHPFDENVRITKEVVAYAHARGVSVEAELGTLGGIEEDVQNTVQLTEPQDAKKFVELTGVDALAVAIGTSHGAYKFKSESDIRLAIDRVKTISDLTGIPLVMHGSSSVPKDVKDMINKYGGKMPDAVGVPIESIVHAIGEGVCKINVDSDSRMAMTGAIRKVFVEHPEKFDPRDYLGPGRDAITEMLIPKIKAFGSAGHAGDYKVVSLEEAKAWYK
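40 nM FBPA preincubated 10 min at RT with compound (up to 57.5 uM final), then substrate plus GAPDH/TPI/NAD/arsenate coupling and diaphorase/resazurin added. Fluorescence read after 20 min at RT, 525/598 nm.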
A number is an active result; – = inactive; ? = inconclusive; · = no result shown; + = active, no number; [ ] = another dose, or the depositor's remark. Unless noted, calls follow the shape of the dose curve; as a rule, active = well fitted curve in the direction sought with a large enough effect; inconclusive = small, poorly fitted or top-dose-only effect, or another doubt; inactive = no such curve, though single readings can be large; an effect the other way counts as inactive or inconclusive.

SMILES	Shiga toxin inh	CHX counter	LmPK inh	TbPYK inhibitor	RE007 growth inh	FBPA Giardia inh
O=C(CSc1nc2c([nH]c3ccccc32)c(=O)n1-c1ccccc1F)Nc1ccccc1C(F)(F)F	·	·	·	–	·	·
CCCCN(C)C(=O)c1cc2cc3cc(OC)ccc3nc2o1	62.7	41.6	–	–	–	–
COc1ncccc1-c1nnn(-c2ccc(F)cc2)n1	71.0	54.4	–	–	–	–
CCCNC(=O)OC[C@@H]1O[C@H](CCO/N=C\C[C@H]2C=C[C@H](OC(C)=O)[C@@H](COC(C)=O)O2)C=C[C@@H]1Oc1ccc(OC)cc1	·	·	·	·	·	–[12.9 µM]
O=C(CCCOc1ccc(Cl)cc1Cl)N1CCC2(CC1)OCCO2	–	16.8	–	–	–	–
Clc1ccc(/C(Cc2nc3ccccc3[nH]2)=N\Nc2ccccc2)cc1	34	37	–	–	–	–
CCN(CC(=O)NCc1ccc(F)cc1)C(=O)C1CCN(C(=O)Nc2ccccc2)CC1	–	13.1	–	–	–	–
Cc1cccc(NC(=O)c2ccc(C(=O)c3ccccc3)cc2)n1	·	·	·	–	–	·
COc1ccc(-c2cc(C(=O)NC(Cc3cc4ccccc4[nH]3)C(=O)O)c(C)o2)cc1OC (stereo not drawn)	49	33	–	–	–	–
Cc1cc2nc(-c3cccnc3SCC(=O)NC(C)C)[nH]c2cc1C	66	79	?	–	–	–
CCN1C(=O)C(Cc2nc3ccccc3c(=O)n2-c2ccccc2)c2cc(Br)ccc21 (stereo not drawn)	·	·	·	–	·	·
CC(Cc1ccccc1)NC(=O)c1ccc([N+](=O)[O-])cc1 (stereo not drawn)	61	30	–	–	–	–
Cc1ccc(-n2c(CSc3nc(C)cc(C)n3)n[nH]c2=S)cc1	–	–	?	7.1µM	–	–
O=C(Nc1ccccc1)c1ccc2snnc2c1	67.4	25.0	–	–	–	–
CN(C)c1cc[n+](CCC(=O)Nc2cccc([N+](=O)[O-])c2N)cc1	–	–	–	–	–	–
COc1cccc(OC)c1C(=O)NC(=S)Nc1ccc2c(c1)OCCO2	42.2	34.1	–	–	–	–
COc1ccccc1-c1nn2c(=O)cc(C)nc2s1	–	–	–	–	–	–
C[C@@H](/C=C/c1ccc2ccccc2c1)C1COC(=O)C[C@H]1O (stereo partly drawn)	–	–	·	·	·	–
CC(=O)c1ccc(NC(=O)CCc2c(C)nn(-c3ccc(N4CCCCC4)nn3)c2C)cc1	·	·	·	–	·	·
CCN(CC)C(=O)c1cccc(-c2csc(C(C)(O)c3ccc(OC)cc3)n2)c1 (stereo not drawn)	·	·	·	?	–	·
Cc1c(C(=O)Nc2cccc(S(=O)(=O)N3CCOCC3)c2)oc2ccc(Br)cc12	·	·	·	–	–	·
CC1(C)S[C@@H]2[C@H](NC(=O)[C@@H](N)c3ccccc3)C(=O)N2[C@H]1C(=O)O[C@H]1OC(=O)c2ccccc21	·	·	·	–	·	–
COc1cccc(C2C(C(=O)Nc3ccc(Cl)cc3)=C(C)Nc3c(C(=O)Nc4ccccc4)cnn32)c1OC (stereo not drawn)	·	·	·	–	·	·
C=C(C)C(=O)Nc1nnc(-c2cccs2)s1	81	21	–	–	–	–
COc1ccc2c(c1)C(=O)c1ccccc1CO2	117	53	–	–	–	–
SMILES	Shiga toxin inh	CHX counter	LmPK inh	TbPYK inhibitor	RE007 growth inh	FBPA Giardia inh
NC(=O)c1ccc2c(=O)n3c(-c4cccs4)csc3nc2c1	32	25	–	–	–	–
Cc1ccc2c(c1)COc1c3ccc(C(=O)O)cc3nn1-2	–	–	?	?	–	–
CC(C)(C)NC(=O)C(=O)N/N=C/c1ccc(F)cc1	48	26	–	–	–	–
CCOC(=O)c1nn(-c2ccc3c(c2)OCO3)cc1O	108	43	–	–	–	–
CCCCn1cnc2cc(NCc3cccc(OC)c3O)ccc21	103	19	–	–	–	–
C/C(CC(=O)Nc1ccc2c(c1)OCCO2)=N\NC(=O)c1cccc(O)c1	84	33	–	–	–	–
Cc1ccc(C(=O)NCCC(=O)N2CCCC2)cc1	40.9	37.5	–	–	–	–
CCOc1cc(/C=C/c2nc3ccccc3s2)ccc1OCC(=O)N1CCOCC1	37	16	–	–	–	–
Cc1nc2nc[nH]n2c(=O)c1NS(=O)(=O)c1ccc(Br)cc1	·	·	·	–	·	·
Cc1nc2sc(-c3ccccc3)cc2c(=O)n1N	56.4	44.3	7.08µM	?	?	–
O=C(O)C=Cc1ccc(Cn2ccnc2)cc1	·	·	·	·	·	–
CCc1ccc(Nc2nnc(SCC(=O)Nc3sccc3C(N)=O)s2)cc1	62.3	31.7	–	–	–	–
Cc1[nH]nc(SCC(=O)N2CCCCC2)c1[N+](=O)[O-]	–	22.9	–	–	–	–
O=C(Nc1nc2c(s1)CCCC2)Oc1ccccc1	34	21	–	–	–	–
CCc1cccc(C)c1NC(=O)CC(C)(C)CC(=O)O	–	–	–	–	–	–
O=C(Cc1ccc(-c2ccccc2)cc1)Nc1ccccn1	88	40	–	–	–	–
O=C1OC(c2ccccc2)=N/C1=C\N1CCCCC1	61	42	–	–	–	–
CCOc1ccc(CCNC(=O)c2cc3cc4ccc(OC)cc4nc3s2)cc1OCC	·	·	·	–	·	·
Cc1cc(=O)oc2cc(OC(C)C(=O)NC3CCN(Cc4ccccc4)CC3)ccc12 (stereo not drawn)	–	22.2	–	–	–	–
O=C(Nc1ccc(N2CCOCC2)cc1)c1cc2c(s1)CCCCC2	–	–	–	–	–	–
CC(=O)Nc1ccc(-c2nc3c(C)cccc3[nH]2)cc1	110	45	–	–	–	–
CCOC(=O)Cn1c(=O)n(CC2CCCO2)c2nc(-c3ccc(C)cc3)nc(C(N)=O)c21 (stereo not drawn)	·	·	·	–	·	·
CC(C(=O)Nc1ccccc1Br)c1ccc([N+](=O)[O-])cc1 (stereo not drawn)	–	–	–	–	–	–
C=CCOn1c(=O)c(-c2cc3ccccc3o2)[n+]([O-])c2ccccc21	120.5	38.1	–	–	–	–
O=C(NC(=S)NCc1nc2ccccc2[nH]1)c1ccccc1F	104.8	44.7	–	–	–	–
CN(C)c1ncc2nc(-c3ccc(F)cc3)c(=O)n(C[C@H]3CCCO3)c2n1	·	·	·	·	·	–
